Values joined by “and” are separate entries in the source; they are usually repeats but may differ in a detail not shown here. Equal entries are not always repeated. Structures can show the parent of a compound that is named as a salt.
What was measured:
Experiment in all cases: cell viability relative to vehicle control; higher = less cytotoxic
Conditions in all cases: 10 µM
K562 = test system: K562
Outline: (§1)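 Mutant clones made by CRISPR editing and their isogenic wild-type counterparts, from four leukaemia lines, were exposed to a single 10 µM dose of each library compound for 48 h. The supernatant was then removed and CellTiter-Glo luminescence was read. Viability was reported as percent of the on-plate vehicle control.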

MARIMO = test system: MARIMO
Outline: as §1

MOLM14 = test system: MOLM14
Outline: as §1

OCI-AML2 = test system: OCI-AML2
Outline: as §1

SMILES | cell viability (K562; SRSF2 genotype: SRSF2 P95H/wt) | cell viability (K562; SRSF2 genotype: SRSF2 wt/wt) [%] | cell viability (MARIMO; SRSF2 genotype: SRSF2 P95H/wt) [%] | cell viability (MARIMO; SRSF2 genotype: SRSF2 wt/wt) [%] | cell viability (MOLM14; SRSF2 genotype: SRSF2 P95H/wt) [%] | cell viability (MOLM14; SRSF2 genotype: SRSF2 wt/wt) [%] | cell viability (OCI-AML2; SRSF2 genotype: P95H/wt) [%] | cell viability (OCI-AML2; SRSF2 genotype: wt/wt) [%]
CC(C)=CC(=O)O[C@H]1Cc2cc3ccc(=O)oc3cc2OC1(C)C [Decursin] | 89.5% and 93.4% | 90 | 81.6 | 88.5 | 91.1 | 92.5 | 83.7 | 87
Cn1c([N+](=O)[O-])cnc1COC(N)=O [Ronidazole] | 95.1% and 89% | 92.3 | 97.3 | 97.3 | 96 | 99.5 | 90.8 | 102
O=C(c1ccc(OCCN2CCCCC2)cc1)c1c(-c2ccc(O)cc2)sc2cc(O)ccc12 [Evista (Raloxifene Hydrochloride)] | 75.3% and 80.4% | 81.3 | 79.3 | 77.8 | 76.2 | 81.3 | 82.7 | 77.2
CCN1CCN(Cc2ccc(Nc3ncc(F)c(-c4cc(F)c5nc(C)n(C(C)C)c5c4)n3)nc2)CC1 | 1.86% and 0.59% | 0.69 | 0.46 | 0.64 | 0.3 | 0.31 | 0.29 | 0.39
COc1ccccc1OCCN [Carvedilol EP IMpurity E] | 112% and 110% | 113 | 98 | 102 | 103 | 107 | 119 | 117
CC(C(=O)O)c1ccc(C(=O)c2cccs2)cc1 (stereo not drawn) [Suprofen (Profenal)] | 107% and 103% | 93.2 | 94.7 | 110 | 98.9 | 99.9 | 88.8 | 94.2
CCn1cc(C(=O)O)c(=O)c2cc(F)c(N3CCNCC3)cc21 [Norfloxacin (Norxacin)] | 91.3% and 98.8% | 90.9 | 88.7 | 95.5 | 90.5 | 91.8 | 97.4 | 91.5
Nc1ccc(Oc2ccc(-c3ccc(Oc4ccc(N)cc4)cc3)cc2)cc1 [4,4prime-Bis(4-aminophenoxy)biphenyl] | 103% and 98.3% | 110 | 96.9 | 101 | 100 | 102 | 96 | 112
CO[C@@H]1[C@@H](OC)[C@H](C)[C@@](O)(CC(=O)O)O[C@H]1[C@H](C)[C@H]1O[C@@]2(CC[C@@](C)([C@H]3CC[C@@](C)([C@@H]4O[C@@H]([C@H]5O[C@](C)(O)[C@H](C)C[C@@H]5C)C[C@@H]4O[C@@H]4C[C@H](OC)[C@@H](OC)[C@H](C)O4)O3)O2)C[C@H](O)[C@H]1C [Maduramycin Ammonium] | 3.55% and 4.75% | 8.25 | 22.7 | 17.7 | 25.6 | 22.5 | 1.54 | 8.79
COC(=O)c1cc(OC)c(OC)c(OC)c1 [Methyl EudesMate] | 103% and 105% | 100 | 97.6 | 109 | 108 | 106 | 102 | 110
COC[C@H]1C[C@@H](c2nc(-c3ccc4c(c3)COc3cc5c(ccc6nc([C@@H]7CC[C@H](C)N7C(=O)[C@@H](NC(=O)OC)C(C)C)[nH]c65)cc3-4)c[nH]2)N(C(=O)[C@H](NC(=O)OC)c2ccccc2)C1 [Velpatasvir] | 95.6% and 98.5% | 87.6 | 88.2 | 91.6 | 90.1 | 93.5 | 98 | 93.6
O=C(C=CC=Cc1ccccc1)CCc1ccccc1 [Alnustone] | 105% and 100% | 91.8 | 92 | 87.5 | 88.1 | 87.4 | 76.6 | 95.6
O=C(O)C(=O)O [Oxalic acid] | 99% and 94.9% | 90 | 95.8 | 94.5 | 95.2 | 94.3 | 99.2 | 99.6
O=C(O)c1cc(O)c2c(c1)[C@@H]([C@H]1c3cc(C(=O)O)cc(O)c3C(=O)c3c(O[C@@H]4O[C@H](CO)[C@@H](O)[C@H](O)[C@H]4O)cccc31)c1cccc(O[C@@H]3O[C@H](CO)[C@@H](O)[C@H](O)[C@H]3O)c1C2=O [Sennoside B] | 75.3% and 75.2% | 81.5 | 79.3 | 88.2 | 76.2 | 75.6 | 77.4 | 87.7
Nc1ccc2ncnc(NCCc3ccc(Oc4ccccc4)cc3)c2c1 | 68.5% and 56.3% | 67.6 | 62.7 | 58.3 | 69.8 | 63.6 | 52.3 | 51.5
C[C@H]1[C@H](OC(=O)CCC(=O)O)O[C@@H]2O[C@@]3(C)CC[C@H]4[C@H](C)CC[C@@H]1[C@@]24OO3 [Artesunate] | 43.3% and 38.6% | 41.2 | 42.7 | 37.8 | 34.5 | 28.3 | 2.96 | 17.9
COc1ccc(S(=O)(=O)Nc2nc(-c3cccc([N+](=O)[O-])c3)cs2)cc1OC | 104% and 99% | 92.7 | 97.4 | 112 | 93.3 | 100 | 95.4 | 108
O=S(=O)(NCCSSCCNS(=O)(=O)c1cc(Cl)ccc1Cl)c1cc(Cl)ccc1Cl | 80.6% and 84.4% | 69.5 | 61 | 72.4 | 53.8 | 48.8 | 51.9 | 52.5
CC(C)(C)c1nc(-c2cccc(NS(=O)(=O)c3c(F)cccc3F)c2F)c(-c2ccnc(N)n2)s1 | 90.3% and 101% | 84.3 | 78.5 | 75.8 | 73.6 | 68.2 | 93.2 | 83.9
COc1cc(Nc2ncc(F)c(Nc3ccc4c(n3)NC(=O)C(C)(C)O4)n2)cc(OC)c1OC [R406(free base)] | 95% and 101% | 104 | 72.2 | 85.1 | 25.2 | 16 | 42.1 | 56.3
COc1ccc(-c2cc(=O)c3c(O)cc(O[C@@H]4O[C@H](CO[C@@H]5O[C@@H](C)[C@H](O)[C@@H](O)[C@H]5O)[C@@H](O)[C@H](O)[C@H]4O)cc3o2)cc1O [Diosmin] | 90.8% and 97.8% | 89.9 | 94.8 | 101 | 97.6 | 92.4 | 90.4 | 92.4
